In the library only some 2.8% were active in any assay of this set; here they are far more common.
Platelet DG rel: inhibitors of platelet dense granule secretion, primary screen, cell-based, MLPCN, human platelets; actives 0.22% (n = 300,000); AID 1663, 2009; human platelet-rich plasma, SFLLRN dense granule ATP release, luminescence; inhibition, %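 (compounds screened at 7.5 µM in platelet-rich plasma)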;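 active = mean replicate score, as percent of positive control, at or above 50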
pCIP destab: p/CIP-EGFP fusion destabilizers, primary screen, fluorescence, F442A cells. Q05BA5. 16 h. decrease of EGFP signal, % at 10 µM. actives 0.01% (n = 290,000);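 active = EGFP signal decrease of at least 30% at 10 µM or well 3 SD below plate mean, unless failing retest; inactive = the rest, including hits failing retest or dose response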
AHR act: AHR activators, primary screen, cell-based, luminescence, luciferase reporter, human | actives 2.5% (n = 320,000) | AHR-responsive luciferase reporter cells | Aryl hydrocarbon receptor (Homo sapiens), P35869 | activation, % at 5 µM; in the data active = activation above about 47%;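 also: 0% = vehicle wells and 100% = reference agonist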
PolyA inhibitor: polyadenylation inhibitors in yeast reporter cells, primary screen, luminescence, S. cerevisiae. activity score, % at 12 µM. actives 0.02% (n = 300,000). S. cerevisiae SKY197-pL101 polyadenylation reporter, beta-gal luminescence; efflux-impaired pdr1/pdr3 knockout yeast; score 100 = 6 SD above DMSO;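 active = lowest replicate activity score at least 50, where 100 means six control SD above control mean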;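 also: yeast exposed to compound for 9 h at 30 °C; higher score means more reporter readthrough which indicates perturbed polyadenylation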
HIF activator: HIF pathway transcriptional activators, primary screen, cell-based, U2OS HRE-luciferase, luminescence. actives 0.32% (n = 300,000). U2OS HRE-luciferase reporter; normalized: DMSO 0%, desferrioxamine 100%. AID 1910, 2009. activation, % at 7.5 µM (by protocol);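 active = mean activation of at least 10% of the iron chelator positive control signal, with at least half of replicates also reaching 10%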
Starred values were filed as active, the others as inactive; u = inconclusive; x = no result shown.

SMILES	Platelet DG rel	pCIP destab	AHR act	PolyA inhibitor	HIF activator
Cc1ccc(CNC(=O)NC2CCCCC2)cc1	-2	-2	6	4	18*
CCN(CC)c1ccc(/C=N/NC(=O)c2ccco2)c(O)c1	21	-13	12	4	78*
CCC(=O)N1c2ccc(C)cc2C2=NNC(=S)NC21O (centres undefined)	11	4	62*	-15	-1
COc1ccc(SC[C@H](CC(C)C)N2CCN(CCc3ccccc3)CCC2=O)cc1	5	-5	7	2	2
CCC(=O)N1CCN(c2nc3ccc(Br)cc3s2)CC1	4	0	-7	-4	12*
O=C(COC(=O)c1cc(=O)[nH]c2ccccc12)c1cccs1	6	6	3	-7	0
CC(C)NC(=O)CNc1ccc(C(F)(F)F)cc1[N+](=O)[O-]	7	-1	52*	-3	-1
O=C/C(=C\Nc1ccc(Cl)cn1)c1nc2ccccc2o1	3	-3	36	4	0
CCCCNC(=S)N(C)/N=C/c1c(C)[nH]c2ccccc12	13	-2	71*	-2	0
O=C(NC(=S)NNC(=O)c1cccs1)c1ccccc1	-6	-12	52*	-8	1
O=C(CSCc1nc2ccccc2[nH]1)Nc1ccc(Oc2ccccc2)cc1	-1	-1	13	-8	-1
COc1cc(/C=N/NC(N)=O)ccc1OCC(=O)Nc1ccc(C)c(C)c1	56*	-2	45	10	-1
O=c1[nH]c(CSc2ccccn2)nc2ccccc12	3	16	18	-11	2
N/C(Cc1ccccc1)=N\OC(=O)c1cccc2ccccc12	5	-7	38	-83	0
Cc1ccc(C2=NS(=O)(=O)N(C)C(C(=O)Nc3ccc4c(c3)OCO4)=C2)cc1	-1	16	53*	-11	1
Cc1cc(C(=O)N/N=C/c2ccc([N+](=O)[O-])s2)n[nH]1	-17	-34	2	1	-1
CC(C)NC(=S)NN=C1c2ccccc2-c2ccccc21	-4	15	25	-11	26*
CCOc1ccc(NC(=O)CN(C)C(=O)c2cc([N+](=O)[O-])ccc2N2CCOCC2)cc1OCC	5	x	5	1	0
Cc1cc(NS(=O)(=O)c2ccc(NC(=O)COc3ccc(C#N)cc3)cc2)nc(C)n1	x	x	2	x	x
Cc1onc(-c2ccccc2)c1C(=O)Nc1ccc(S(=O)(=O)N2CCCC2)cc1	-11	-1	-2	8	87*
CC1=C([N+](=O)[O-])C(c2ccc(Cl)cc2)NC(=O)N1C (centres undefined)	6	-4	2	27	0
Cc1ccc(S(=O)(=O)NCc2cc(=O)n(C)c(=O)n2C)cc1C	3	-3	1	-3	-1
COc1ccccc1/C(C)=N/NC(=S)NCc1ccccc1	-4	0	32	12	0
COc1ccccc1NC(=O)c1nnn(CC(=O)Nc2ccccc2)c1N	1	-2	47*	5	0
Cc1nc2cc(NCc3nc4ccccc4n3Cc3ccccc3)ccc2n1C	6	-6	27	7	1
SMILES	Platelet DG rel	pCIP destab	AHR act	PolyA inhibitor	HIF activator
COc1ccc(CN2CCNC(=O)C2CC(=O)N2CCCN(C(C)=O)CC2)c(OC)c1 (centres undefined)	0	0	2	3	0
Cc1cc(C)c2c(N)c(C(=O)Nc3nccs3)sc2n1	3	11	71*	-20	0
COc1ccc(OC)c2c1sc(=NC(=O)C1CC1)n2C	1	-6	24	-16	0
C/C(=N\Nc1ccc(F)cc1F)c1ccc(Br)s1	5	2	54*	-9	0
Cn1cccc1C1C=C(c2ccc(C(C)(C)C)cc2)Nc2ncnn21 (centres undefined)	-4	x	67*	8	-1
Cn1cccc1/C=C1\CCc2ccccc2C1=O	67*	0	21	-4	-2
Cn1c2ccccc2c2n[nH]c(=O)nc21	0	-8	-2	18	0
CCC(C)NC(=S)N(Cc1cc2cc(C)ccc2n2nnnc12)CC(C)(C)NC(C)C (centres undefined)	-4	-24	0	-6	1
O=C(C[C@@H]1C/C=C\C[C@H](Cc2ccc(F)cc2)C(=O)OC[C@H]2CCCN2C1=O)NCCO	x	x	0	x	x
CCn1nnnc1NC(=O)c1ccc2ccccc2c1	9	-7	1	-2	-1
CSc1cccc(NC(=S)NC(=O)CCc2ccccc2)c1	0	-3	54*	-8	1
Cn1nc(-c2ccc(Cl)cc2)c2cc(C(=O)NCCN3CCOCC3)sc21	19	0	50*	-14	x
COc1cccc2cc3c(=O)n(-c4ccccc4)nc-3oc12	1	-11	49*	-9	0
COc1ccc(-c2n[nH]c(=S)n2/N=C/c2cccn2C)cc1	13	-15	70*	-14	0
CCC(=O)NC(c1ccc(Cl)cc1Cl)c1ccc2cccnc2c1O (centres undefined)	1	-65	-2	u	102*
Cc1sc2nc(Cc3ccccc3)[nH]c(=O)c2c1-c1ccccc1	8	3	2	13	0
CCN(CC)c1ccc(C2=NNC(=O)CC2C)cc1[N+](=O)[O-] (centres undefined)	55*	0	7	-5	-1
Cc1ccc(NC(=O)Nc2nc3ccccc3s2)cc1NC(=O)Nc1nc2ccccc2s1	-14	6	54*	-5	1
O=C(Nc1ccccc1)c1ncoc1-c1ccc(Cl)cc1	x	4	57*	6	x
COc1ccc(OCC(=O)Nc2c3c(nn2-c2ccc(OC)cc2)CS(=O)(=O)C3)cc1	-1	10	0	3	0
CSCCC(NC(=O)c1ccc(Cl)cc1)C(=O)OCC(=O)Nc1cc(Cl)ccc1C#N (centres undefined)	-8	-1	56*	-4	0
CCOC(=O)c1c(C)[nH]c(C)c1C(=O)CSc1nc2ccccc2[nH]1	-5	-3	59*	-3	1
COc1ccc(Br)cc1/C=C1\Oc2ccccc2NC1=O	-5	-6	23	3	1
NC(=O)NC(Cc1ccccc1)C(=O)NNC(=O)COc1ccccc1Cl (centres undefined)	x	x	2	x	x
O=C(Cn1c(=O)cnc2ccccc21)N1CCN(S(=O)(=O)c2cccc([N+](=O)[O-])c2)CC1	0	x	3	27	-21
N#CCCn1c2ccccc2c2nc3ccccc3nc21	-2	-1	70*	-30	0

High-throughput results as filed in PubChem.
